Bioassay records (PubChem BioAssay)
Compounds with a hit are over-represented: about 5.4% of the library has one in this group of screens.
p53 reactivator – qHTS assay for re-activators of p53 using a Luc reporter; AID 504706, 2011; 320,000 compounds, 0.063% hits; Potency, µM (titrated, usually from 92.2 µM), for inactives: at the highest dose activity change, positive = activation, hits mostly activators; H1299 p53-A138V BP100-luciferase reporter, luminescence, 24 h; further: potency means the concentration at half of the fitted maximal effect; % of control where 0% means no effect; nearly all actives have a fitted effect of over 45% in size
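H1299 (p53-null), stable ts p53-A138V + BP100-Luc; 1000 cells/well, Opti-MEM/10% FBS; cpd 4 pt, 1:5; 24 h, 37 deg C, 5% CO2; detection reagent 10 min RT; luminescence.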
RORg inh – qHTS for inhibitors of ROR gamma transcriptional activity. Nuclear receptor ROR-gamma (Mus musculus), P51450. Drosophila S2 Gal4-RORgamma UAS-luciferase reporter, 20 h. Potency, µM (doses to about 53.6 µM), inactives show at the highest dose activity change, negative = inhibition, usual class: inhibitors. 310,000 compounds, 5.4% hits. AID 2551, 2010; further: potency means the concentration at half of the fitted maximal effect; on the % scale 0 is the no-effect control and ±100 the full control effect; nearly all actives have a fitted effect of over 60% in size
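Read-out: Photinus luciferase luminescence; inhibitors lower reporter signal. Insect Schneider cells with Gal4-ROR gamma fusion under metallothionein promoter, UAS reporter; 700 uM final copper sulfate induction, 20 hr, ambient temperature.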
CtBP-E1A inh – qHTS Assay for Inhibitors of the CtBP/E1A Interaction; CtBP / adenovirus E1A interaction (AlphaScreen); AlphaScreen GST-E1A/His-CtBP binding, 1536-well; active compounds read low; activity change, % (test concentration not listed); 340,000 compounds, 0.49% hits; in the data active means activity change below about -65%; inconclusive means mostly about -30% to -63%; further: on the % scale 0 is the no-effect control and ±100 the full control effect
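Steps: dispense buffer (Tris pH 8.0, NaCl 300 mM, TCEP 1 mM, BSA, Tween 20); add 5X protein mix (GST-E1A, His-CtBP, 125 nM each); pin 23 nL compound; 2 h at 37 °C, dark; add 5X beads (50 ug/mL); 1 h; read.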
VP16 counter – VP16 counterscreen qHTS for inhibitors of ROR gamma transcriptional activity | Drosophila S2 Gal4-VP16 UAS-luciferase, luminescence, 20 h | Potency, µM (highest dose often 53.6 µM), inactives show at the highest dose activity, negative = inhibition, hits mostly inhibitors | 310,000 compounds, 3.5% hits | AID 2546, 2010;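 further: Gal4-VP16 expression switched on by copper sulfate through the metallothionein promoter; potency means the concentration at half of the fitted maximal effect; on the % scale 0 is the no-effect control and ±100 the full control effect; nearly all actives have a fitted effect of over 50% in size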
Six1-Eya2 inh – qHTS Assay for Inhibitors of the Six1/Eya2 Interaction | Homeobox protein SIX1 (Homo sapiens) + Protein phosphatase EYA2 (Homo sapiens), … | AlphaScreen GST-Six1/His-Eya2 binding, biochemical; active compounds read low | activity change, % (test concentration not listed) | 360,000 compounds, 0.56% hits; in the data active means activity change below about -65%; inconclusive means mostly about -30% to -63%; further: on the % scale 0 is the no-effect control and ±100 the full control effect
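AlphaScreen luminescence read after one hour at 37 °C in darkness. Pin-transferred compounds met GST-Six1 and His-Eya2 protein (5X stock 250 nM/500 nM) plus glutathione donor and Ni-chelate acceptor beads (5X, 50 ug/mL).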
* hit, by the source's call; u = inconclusive; x = no result shown; [ ] = remark or other dose. Unless noted, the call rests on the fitted dose curve; in most records, active means well fitted curve in the direction sought with a large enough effect; inconclusive means small, poorly fitted or top-dose-only effect, or another doubt; inactive means no such curve, though single readings can be large; an effect the other way counts as inactive or inconclusive.

SMILES	p53 reactivator	RORg inh	CtBP-E1A inh	VP16 counter	Six1-Eya2 inh
S=C(NCCc1ccccc1)NC1CCC(NC(=S)NCCc2ccccc2)CC1 (configuration not stated)	0%	-3%	1	0%	3
COc1ccc(S(=O)(=O)NC(=O)C2(C)CCN2C(=O)CCc2ccc(Cl)cc2Cl)cc1 (configuration not stated)	x	x	-1	x	5
COC(=O)c1cn(-c2ccccc2)nc1-c1ccc(OC)cc1	-6%	36%	x	-16%	9
Cc1[nH]n(-c2ccccc2)c(=O)c1/C=N/N1CCOCC1	0%	-7%	0	-10%	1
CCOCCn1c(COc2ccccc2)nc2ccccc21	-2%	u	8	-6%	4
COc1ccccc1NC(=S)N(Cc1ccc(C)cc1)Cc1cccnc1	1%	7.9µM*	2	4%[10 µM]	-2
CCn1c(=O)c2c(nc(SCC(=O)Nc3ccccc3)n2C)n(C)c1=O	-2%	-7%	20	-3%	-3
C/C(=N\NC(=O)c1c(Cl)c(C)nn1C)c1ccc(NC(=O)c2ccncc2)cc1	-4%	-38%	-1	-5%	5
CN(C)CCCN(C(=O)CCS(=O)(=O)c1ccccc1)c1nc2cc3c(cc2s1)OCO3	-64%	11µM*	9	16µM*	3
CCc1ccc(OC)c(S(=O)(=O)Nc2ccc(Cc3ccncc3)cc2)c1	-9%	u	-1	2.2µM*	-3
O=C(/C=C/c1ccco1)NC(=S)Nc1ccccc1	12%	7.1µM*	x	3.2µM*	1
COC(=O)c1sc(NC(=S)NC(=O)c2cccc(C)c2)nc1C	4%	4µM*	-4	u	1
COc1ccc(/C=C/C(=O)NCCN=C2NS(=O)(=O)c3ccccc32)cc1	-2%	21%	-2	2%	-12
Cc1ccc(/C=N/NC(=O)c2ccc(-n3cccc3)cc2)o1	-2%	18µM*	-21	u	-20
CC(=O)Nc1ccn(C2CC3OCC(NC(=O)C(Cc4ccccc4)NC(=O)OC(C)(C)C)C3O2)c(=O)n1 (configuration not stated)	x	10%	x	12%	x
O=C(Nn1cc(C(=O)Nc2ccc(F)cc2F)c2ccccc2c1=O)c1cnccn1	5%	11µM*	u	u	-72*
CC1S/C(=N/N=C/c2ccco2)N(Cc2ccccc2)C1=O (configuration not stated)	3%	77%	x	-4%	0
CCc1cnc(Nc2nc(C(N)Cc3ccc(F)cc3)cs2)nc1 (configuration not stated)	x	x	-71*	x	u
O=C(Nc1nnc(SCC(=O)N2CCCc3ccccc32)s1)c1ccccc1	u	6.3µM*	10	u	2
COc1ccc(NS(=O)(=O)c2ccc3ccccc3c2)c2ncccc12	-2%	0.71µM*	u	1.1µM*	-26
CCOc1ccc2nc(NC(=O)c3ccccn3)sc2c1	u	0.71µM*	u	2.8µM*	u
Nc1ccc2nc(N)sc2c1	x	x	0	x	4
O=C(O)CCCC(=O)N1N=C(c2ccccc2)CC1c1cccs1 (configuration not stated)	1%	4%	2	6%	-5
C/C(Cl)=C\Cn1c(O)c(N=NC(N)=S)c2cc(Br)ccc21	-5%	3.2µM*	-12	3.2µM*	u
CCCCNC(=S)N(C)/N=C/c1ccc(F)cc1	7%	11µM*	24	u	9
SMILES	p53 reactivator	RORg inh	CtBP-E1A inh	VP16 counter	Six1-Eya2 inh
CC(C)Oc1cccc(C(=O)NC(=S)Nc2ccc(N3CCN(C)CC3)cc2)c1	-4%	5.6µM*	x	u	-5
COCCN1Cc2cccc(C(=O)Nc3ccc(C)c(C)c3)c2C1=O	5%	-17%	-79*	-1%	-74*
O=C(/C=C/Nc1ccc(F)cc1Br)c1ccccc1	16%	2.5µM*	11	7.1µM*	5
Nc1ccc2c(c1)Cc1c(F)cccc1-2	x	x	3	x	-10
Cc1c(Cl)c(-c2n[nH]c(=S)n2-c2ccc(F)cc2)nn1C	u	13µM*	-3	-4%	7
O=C(CSC(=S)N1CCCCC1)Nc1nc(-c2ccccc2)c(-c2ccccc2)o1	1%	5.6µM*	-2	u	4
O=C(N/N=C/c1ccccn1)c1cc(-c2ccncc2)nc2ccccc12	11%	8.9µM*	-73*	u	-72*
Cc1onc(-c2ccccc2Cl)c1C(=O)Nc1ccccc1	-11%	-39%	-4	-1%	14
Cc1c(Cl)cccc1NC(=S)NCCN1CCOCC1	-1%	u	-2	-10%	-2
Cc1cc2nc(C)c(=O)n(C)c2cc1C	3%	-14%	1	7%	-6
Fc1ccc(CNC(=S)Nc2ccccc2F)cc1	-8%	u	x	u	16
O=C(Cc1ccccc1)c1ccccn1	x	x	-5	x	-78*
O=C(Cc1ccccc1)Nc1nc2ccccc2s1	24%	33%	8	u	2
O=C(CSc1nc2ccccc2s1)CSc1nc2ccccc2s1	9%	-86%	-14	-16%	3
Cc1cccc(C(=O)O/N=C/c2c(N3CCOCC3)n(C)c3ccccc23)c1	-8%	1.6µM*	x	3.5µM*	x
COc1cc(-c2nnc(NC(=O)c3ccc(S(=O)(=O)N4CCOCC4)cc3)o2)cc(OC)c1OC	0%	u	x	u	x
Cc1cc(OC(F)F)ccc1NC(=S)NC1CCCC1	-5%	2.5µM*	6	7.1µM*	0
CCC(=O)N1CCN(c2ccnc3cc(Cl)ccc23)CC1	-7%	-7%	3	1%	1
CCOc1ccc(-c2c(C(=O)N/N=C/c3cccnc3)nnn2-c2nonc2N)cc1	-1%	0%	x	-13%	-6
Cc1ccc(/C=C2\CC(C)CC3=C2NC(=S)NC3c2ccc(C)cc2)cc1 (configuration not stated)	-2%	3.2µM*	-3	u	0
Cc1ccc(S(=O)(=O)N(C)c2c(C)ccc(S(=O)(=O)NC(C)(C)C)c2C)cc1	-2%	-34%	16	-8%	1
N#CC1=C(N)N2C(=C(C#N)C1c1cccc(Br)c1)Nc1ccccc12 (configuration not stated)	-6%	u	4	13µM*	7
CCc1ccc(-n2c(SCC(=O)N3Cc4ccccc4CC3C(=O)O)nnc2-c2ccncc2)cc1 (configuration not stated)	3%	-35%	2	0%	-1
COc1ccccc1NC(=O)NNC(=O)C(C)Oc1ccc2ccccc2c1 (configuration not stated)	2%	2%	-2	-3%	1
